ChEMBL document CHEMBL1961873, “Compounds: GSK PKIS; Assays: Nanosyn kinase panel” (2012)

These compounds were tested against T1, Aurora kinase A (Homo sapiens) (UniProt O14965). Details: at 1 µM.
T1 sequence (whole entry): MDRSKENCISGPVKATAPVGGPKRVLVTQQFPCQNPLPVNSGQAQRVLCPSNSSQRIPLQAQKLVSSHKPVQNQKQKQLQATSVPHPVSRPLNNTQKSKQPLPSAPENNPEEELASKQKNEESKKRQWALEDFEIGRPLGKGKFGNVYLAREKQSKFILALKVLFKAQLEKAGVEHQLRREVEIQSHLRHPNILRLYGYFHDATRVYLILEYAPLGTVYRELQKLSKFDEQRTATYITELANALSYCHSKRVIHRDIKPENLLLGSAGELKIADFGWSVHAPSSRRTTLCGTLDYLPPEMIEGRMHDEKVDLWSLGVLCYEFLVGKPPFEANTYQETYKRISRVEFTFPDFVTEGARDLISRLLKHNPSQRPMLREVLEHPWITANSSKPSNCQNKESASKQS
In the case of `c1ccc(COc2ccc(Nc3ncnc4ccc(-c5ccco5)cc34)cc2)cc1`, the inhibition is reported as 3.53%.
Work on `COc1ccc2[nH]c3c4[nH]c5ccc(OC)cc5c4c4c(c3c2c1)C(=O)NC4=O` yielded an inhibition of 68.8%.
With `CC1=C(C(=O)Nc2cc(Cl)c3[nH]ncc3c2)C(c2ccc(C(F)(F)F)cc2)CC(=O)N1` (stereo unspecified) the inhibition was 16.6%.
For `Cc1cccc(Nc2ncc(-c3ccccc3)o2)c1`, the inhibition was 7.93%.
In the case of `Clc1ccc(-c2nn3ncccc3c2-c2ccnc(Nc3ccccc3)n2)cc1`, the inhibition is reported as 25.5%.
In the case of `Cc1ccc(O)cc1Nc1ccnc2cc(-c3ccccn3)ccc12`, the inhibition is reported as 17.7%.
`FC(F)(F)c1cccc(-c2nn3ncccc3c2-c2ccnc(Nc3ccc4c(c3)OCCO4)n2)c1` gave an inhibition of 24.7%.
`Nc1nc(-c2cccc(Cl)c2)c(-c2ccc3ncccc3n2)s1` gave an inhibition of 4.83%.
Compound `COc1ccc2c(-c3ccnc(Nc4cccc(OC(F)(F)F)c4)n3)cnn2n1` has an inhibition of 33.9%.
In the case of `CCN(CC)S(=O)(=O)c1ccc(OC)c(Nc2ncc(-c3ccccc3)o2)c1`, the inhibition is reported as 13.9%.
`COc1ccc(-c2oc3ncnc(N)c3c2-c2ccc(NC(=O)Nc3cc(C(F)(F)F)ccc3F)cc2)cc1` showed an inhibition of 49.5%.
Work on `CS(=O)(=O)CCNCc1ccc(-c2ccc3ncnc(Nc4ccc(OCc5ccccc5)c(C(F)(F)F)c4)c3c2)o1` yielded an inhibition of 2.77%.
For `NS(=O)(=O)c1ccc(Nc2ncc(-c3ccccc3)o2)cc1`, the inhibition was 67.2%.
With `CN1CCC(n2cnc(-c3ccc(F)cc3)c2-c2ccnc(Nc3ccccc3)n2)CC1` the inhibition was 5.7%.
For `CCCN(CCS(C)(=O)=O)Cc1ccc(-c2ccc3ncnc(Nc4ccc(OCc5cccc(F)c5)c(Cl)c4)c3c2)o1`, the inhibition was 11.8%.
`CN(C)CCOc1ccc(-c2nc(-c3ccncc3)c(-c3ccc4c(c3)CC/C4=N\O)[nH]2)cc1` gave an inhibition of 12%.
Work on `CCn1c(-c2nonc2N)nc2c(C#CC(C)(C)O)ncc(OC3CCNCC3)c21` yielded an inhibition of 0.96%.
`COc1ccc(CNC(=O)c2ccc(-c3cc(-c4nnc(C)o4)ccc3C)cc2)cc1` gave an inhibition of 4.73%.
With `[O-][S+]1CCN(Cc2ccc(-c3ccc4ncnc(Nc5ccc(OCc6cccc(F)c6)c(Cl)c5)c4c3)o2)CC1` the inhibition was 4.74%.
With `Nc1ncc(-c2cccc(S(N)(=O)=O)c2)c2scc(-c3ccc(F)c(Cl)c3)c12` the inhibition was 5.8%.
`Nc1nc(-c2ccc(F)cc2)c(-c2ccc3ncccc3n2)s1` showed an inhibition of 10.6%.
`Cc1cccc2c1NC(=O)/C2=N\Nc1ccc(S(N)(=O)=O)cc1` showed an inhibition of 8.68%.
Work on `N#Cc1c(NC(=O)CN2CCOCC2)sc2c1CCCC2` yielded an inhibition of 8.53%.
Work on `CNC(=O)c1cncc(/C=C/c2ccccc2Cl)c1` yielded an inhibition of 12%.
In the case of `c1ccc(-c2nc3n(c2-c2ccc4c(c2)OCO4)CCC3)nc1`, the inhibition is reported as 2.32%.
`CCCN1CCC(c2ccc(Nc3nc(Nc4cc(F)ccc4C(N)=O)c4cc[nH]c4n3)c(OC)c2)CC1` showed an inhibition of 10.4%.
In the case of `CNC(=O)c1cccc(C#Cc2cncnc2Nc2ccc(OCc3cccc(F)c3)c(Cl)c2)c1`, the inhibition is reported as 11.8%.
`Fc1ccc(-c2cc(-c3c[nH]nc3-c3ccccn3)ccn2)cc1` gave an inhibition of 4.79%.
`COc1ccc(-c2cc3c(N)ncnc3o2)cc1` gave an inhibition of 1.33%.
`CC(C)(CO)CNC(=O)c1ccc2c(c1)/C(=N/Nc1ccc(S(N)(=O)=O)cc1)C(=O)N2` showed an inhibition of 56.2%.
`COc1cccc(-c2c[nH]c3c(N/N=C/c4ccncc4)ncnc23)c1` gave an inhibition of 37.7%.
With `CCc1nn2ncccc2c1-c1ccnc(NC2CC2)n1` the inhibition was 14.8%.
Compound `NC(=O)c1sc(-n2cnc3ccc(C(F)(F)F)cc32)cc1OCc1ccccc1Br` has an inhibition of 5.5%.

What follows are compounds tested against Aurora kinase B (Homo sapiens) (UniProt Q96GD4). Details: at 0.1 µM.
Aurora kinase B (Homo sapiens), sequence (Q96GD4 whole entry): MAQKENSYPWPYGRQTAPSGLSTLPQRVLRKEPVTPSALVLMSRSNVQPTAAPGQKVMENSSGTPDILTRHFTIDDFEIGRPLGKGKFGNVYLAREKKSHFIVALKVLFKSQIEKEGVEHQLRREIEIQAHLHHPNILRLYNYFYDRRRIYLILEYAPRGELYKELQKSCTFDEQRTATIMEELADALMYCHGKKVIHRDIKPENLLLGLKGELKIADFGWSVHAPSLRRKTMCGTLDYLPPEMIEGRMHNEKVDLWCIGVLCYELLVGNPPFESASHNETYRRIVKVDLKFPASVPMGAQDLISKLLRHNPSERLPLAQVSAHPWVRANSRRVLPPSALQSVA
`c1ccc(COc2ccc(Nc3ncnc4ccc(-c5ccco5)cc34)cc2)cc1` gave an inhibition of 1.9%.
For `COc1ccc2[nH]c3c4[nH]c5ccc(OC)cc5c4c4c(c3c2c1)C(=O)NC4=O`, the inhibition was 20.7%.
Work on `CC1=C(C(=O)Nc2cc(Cl)c3[nH]ncc3c2)C(c2ccc(C(F)(F)F)cc2)CC(=O)N1` (stereo unspecified) yielded an inhibition of 2.95%.
Work on `Cc1cccc(Nc2ncc(-c3ccccc3)o2)c1` yielded an inhibition of 3.4%.
In the case of `Clc1ccc(-c2nn3ncccc3c2-c2ccnc(Nc3ccccc3)n2)cc1`, the inhibition is reported as 3.6%.
Compound `Cc1ccc(O)cc1Nc1ccnc2cc(-c3ccccn3)ccc12` has an inhibition of 9.57%.
Compound `FC(F)(F)c1cccc(-c2nn3ncccc3c2-c2ccnc(Nc3ccc4c(c3)OCCO4)n2)c1` has an inhibition of 4.28%.
`Nc1nc(-c2cccc(Cl)c2)c(-c2ccc3ncccc3n2)s1` gave an inhibition of 3.18%.
`COc1ccc2c(-c3ccnc(Nc4cccc(OC(F)(F)F)c4)n3)cnn2n1` was tested, and the inhibition was 5.14%.
`CCN(CC)S(=O)(=O)c1ccc(OC)c(Nc2ncc(-c3ccccc3)o2)c1` gave an inhibition of 1.33%.
Compound `COc1ccc(-c2oc3ncnc(N)c3c2-c2ccc(NC(=O)Nc3cc(C(F)(F)F)ccc3F)cc2)cc1` has an inhibition of 8.53%.
`CS(=O)(=O)CCNCc1ccc(-c2ccc3ncnc(Nc4ccc(OCc5ccccc5)c(C(F)(F)F)c4)c3c2)o1` showed an inhibition of 1.73%.
`NS(=O)(=O)c1ccc(Nc2ncc(-c3ccccc3)o2)cc1` gave an inhibition of 5.18%.
For `CN1CCC(n2cnc(-c3ccc(F)cc3)c2-c2ccnc(Nc3ccccc3)n2)CC1`, the inhibition was 3.55%.
`CCCN(CCS(C)(=O)=O)Cc1ccc(-c2ccc3ncnc(Nc4ccc(OCc5cccc(F)c5)c(Cl)c4)c3c2)o1` was tested, and the inhibition was 3.11%.
In the case of `CN(C)CCOc1ccc(-c2nc(-c3ccncc3)c(-c3ccc4c(c3)CC/C4=N\O)[nH]2)cc1`, the inhibition is reported as 1.63%.
`CCn1c(-c2nonc2N)nc2c(C#CC(C)(C)O)ncc(OC3CCNCC3)c21` gave an inhibition of 2.65%.
`COc1ccc(CNC(=O)c2ccc(-c3cc(-c4nnc(C)o4)ccc3C)cc2)cc1` showed an inhibition of 5.79%.
Compound `[O-][S+]1CCN(Cc2ccc(-c3ccc4ncnc(Nc5ccc(OCc6cccc(F)c6)c(Cl)c5)c4c3)o2)CC1` has an inhibition of 4.97%.
`Nc1ncc(-c2cccc(S(N)(=O)=O)c2)c2scc(-c3ccc(F)c(Cl)c3)c12` gave an inhibition of 2.25%.
`Nc1nc(-c2ccc(F)cc2)c(-c2ccc3ncccc3n2)s1` gave an inhibition of 6.06%.
`Cc1cccc2c1NC(=O)/C2=N\Nc1ccc(S(N)(=O)=O)cc1` showed an inhibition of 3.31%.
In the case of `N#Cc1c(NC(=O)CN2CCOCC2)sc2c1CCCC2`, the inhibition is reported as 4.66%.
`CNC(=O)c1cncc(/C=C/c2ccccc2Cl)c1` gave an inhibition of 2.57%.
Compound `c1ccc(-c2nc3n(c2-c2ccc4c(c2)OCO4)CCC3)nc1` has an inhibition of 1.52%.
For `CCCN1CCC(c2ccc(Nc3nc(Nc4cc(F)ccc4C(N)=O)c4cc[nH]c4n3)c(OC)c2)CC1`, the inhibition was 1.95%.
Work on `CNC(=O)c1cccc(C#Cc2cncnc2Nc2ccc(OCc3cccc(F)c3)c(Cl)c2)c1` yielded an inhibition of -0.67%.
`Fc1ccc(-c2cc(-c3c[nH]nc3-c3ccccn3)ccn2)cc1` showed an inhibition of 2.48%.
`COc1ccc(-c2cc3c(N)ncnc3o2)cc1` was tested, and the inhibition was -0.85%.
In the case of `CC(C)(CO)CNC(=O)c1ccc2c(c1)/C(=N/Nc1ccc(S(N)(=O)=O)cc1)C(=O)N2`, the inhibition is reported as 0.26%.
Compound `COc1cccc(-c2c[nH]c3c(N/N=C/c4ccncc4)ncnc23)c1` has an inhibition of 9.33%.
Compound `CCc1nn2ncccc2c1-c1ccnc(NC2CC2)n1` has an inhibition of 2.59%.
`NC(=O)c1sc(-n2cnc3ccc(C(F)(F)F)cc32)cc1OCc1ccccc1Br` gave an inhibition of 2.77%.
